The values below come from publication PMC10812921, “Transcriptional Coactivator BOB1 (OBF1, OCA-B) Modulates the Specificity of DNA Recognition by the POU-Domain Factors OCT1 and OCT2 in a Monomeric Configuration”.

The target in test [1] is POU1 (OCT1 POU domain) (human, UniProt P14859 260-458). Briefly: EMSA-SELEX-seq; no BOB1; 20 mM Tris-HCl pH 7.6, 140 mM NaCl, 10% glycerol, 0.5 mM EDTA, 0.05% Triton X-100, 0.1 mg/mL BSA, 0.1 mg/mL poly(dI-dC), 5 mM DTT, room temperature, 20 min; high values mean tight binding. The note with it: protein: recombinant; dsDNA, one strand shown. In outline:
(§1)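 With or without 28 ng coactivator protein, 30 ng of tagged POU-domain protein was combined with 300 ng of a PCR-amplified double-stranded random 35-nt library in 20 μL Tris–HCl pH 7.6 binding buffer for 20 min at RT. The protein came from E. coli BL21 and had been purified under denaturing conditions and renatured. Four rounds of cutting complex bands from native 6% PAGE, elution and PCR amplification preceded Illumina sequencing. The binding preference figure is the percentage of sequenced 8-mers matching a motif pattern.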
Background: In EMSA bound probe runs differently from free probe, usually more slowly.

Test [2] concerns the target T1, POU2 (OCT2 POU domain) (human, UniProt P09086 175-386).
T1 sequence: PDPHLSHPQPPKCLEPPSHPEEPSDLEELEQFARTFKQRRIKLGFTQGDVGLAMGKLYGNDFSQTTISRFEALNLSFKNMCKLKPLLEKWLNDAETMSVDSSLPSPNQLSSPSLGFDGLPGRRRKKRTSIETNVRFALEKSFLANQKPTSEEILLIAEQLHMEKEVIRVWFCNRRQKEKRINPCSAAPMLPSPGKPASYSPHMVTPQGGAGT
The description is as above. The following applies: protein: recombinant; dsDNA, one strand shown. In outline: as §1

In test [3] the target is POU1 (OCT1 POU domain);BOB1 (OBF1, OCA-B) (human;human, UniProt P14859;Q16633 260-458;1-256, |). Briefly: EMSA-SELEX-seq; with BOB1 (ternary complex band); 20 mM Tris-HCl pH 7.6, 140 mM NaCl, 10% glycerol, 0.5 mM EDTA, 0.05% Triton X-100, 0.1 mg/mL BSA, 0.1 mg/mL poly(dI-dC), 5 mM DTT, room temperature, 20 min; high values mean tight binding. The following applies: protein: recombinant;recombinant; copies: 1;1; dsDNA, one strand shown. In a few lines: as §1

The target in test [4] is T2, POU2 (OCT2 POU domain);BOB1 (OBF1, OCA-B) (human;human, UniProt P09086;Q16633 175-386;1-256, |).
T2 sequence 1: T1 sequence
T2 sequence 2: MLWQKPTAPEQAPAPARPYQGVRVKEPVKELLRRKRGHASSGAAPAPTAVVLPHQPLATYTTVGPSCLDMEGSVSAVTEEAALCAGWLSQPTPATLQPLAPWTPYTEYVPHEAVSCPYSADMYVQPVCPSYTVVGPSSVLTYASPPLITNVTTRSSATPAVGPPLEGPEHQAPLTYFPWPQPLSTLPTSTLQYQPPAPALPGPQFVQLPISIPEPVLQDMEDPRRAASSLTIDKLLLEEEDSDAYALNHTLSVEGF
The test is described as above. The note with it: protein: recombinant;recombinant; copies: 1;1; dsDNA, one strand shown. In a few lines:
as §1

Chain of POU1 (OCT1 POU domain) (P14859 260-458): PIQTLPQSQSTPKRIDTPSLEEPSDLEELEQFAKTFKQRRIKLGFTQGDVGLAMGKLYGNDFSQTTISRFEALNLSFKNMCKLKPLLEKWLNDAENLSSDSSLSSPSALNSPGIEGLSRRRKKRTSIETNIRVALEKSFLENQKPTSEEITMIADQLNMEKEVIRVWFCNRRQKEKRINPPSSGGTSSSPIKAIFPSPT

With AAATAAAC, the binding signal is 0.116 % of ANNNNAAN 8-mers in test [1], 0.119 % of ANNNNAAN 8-mers in test [2], 0.142 % of ANNNNAAN 8-mers in test [3] and 0.13 % of ANNNNAAN 8-mers in test [4].

For the sequence AGGTAAAT, the binding signal in test [1] was 0.379 % of ANNNNAAN 8-mers; in test [2] it was 0.269 % of ANNNNAAN 8-mers; in test [3] it was 0.55 % of ANNNNAAN 8-mers; in test [4], 0.391 % of ANNNNAAN 8-mers.

As to AGTGTAAT, the binding signal was 0.085 % of ANNNNAAN 8-mers in test [1], 0.104 % of ANNNNAAN 8-mers in test [2], 0.0679 % of ANNNNAAN 8-mers in test [3] and 0.0867 % of ANNNNAAN 8-mers in test [4].

For ACTAAAAC, the binding signal is 0.0233 % of ANNNNAAN 8-mers in test [1], 0.0311 % of ANNNNAAN 8-mers in test [2], 0.023 % of ANNNNAAN 8-mers in test [3] and 0.0297 % of ANNNNAAN 8-mers in test [4].

With ACGTAAAC, the binding signal was 0.0358 % of ANNNNAAN 8-mers in test [1], 0.0299 % of ANNNNAAN 8-mers in test [2], 0.0433 % of ANNNNAAN 8-mers in test [3] and 0.0405 % of ANNNNAAN 8-mers in test [4].

For AGTGCAAA, the binding signal in test [1] is 0.0873 % of ANNNNAAN 8-mers; in test [2], 0.0593 % of ANNNNAAN 8-mers; in test [3], 0.126 % of ANNNNAAN 8-mers; in test [4], 0.0743 % of ANNNNAAN 8-mers.

Turning to AGCATAAG, the binding signal was 0.105 % of ANNNNAAN 8-mers in test [1], 0.129 % of ANNNNAAN 8-mers in test [2], 0.0441 % of ANNNNAAN 8-mers in test [3] and 0.0627 % of ANNNNAAN 8-mers in test [4].

On to AGTCAAAC, for which the binding signal in test [1] is 0.0763 % of ANNNNAAN 8-mers; in test [2], 0.042 % of ANNNNAAN 8-mers; in test [3] it was 0.122 % of ANNNNAAN 8-mers; in test [4], 0.0545 % of ANNNNAAN 8-mers.

In the case of AAACTAAG, the binding signal in test [1] was 0.0484 % of ANNNNAAN 8-mers; in test [2] it was 0.0478 % of ANNNNAAN 8-mers; in test [3] it was 0.0636 % of ANNNNAAN 8-mers; in test [4] it was 0.052 % of ANNNNAAN 8-mers.

Turning to AATGCAAT, the binding signal is 0.0862 % of ANNNNAAN 8-mers in test [1], 0.0949 % of ANNNNAAN 8-mers in test [2], 0.089 % of ANNNNAAN 8-mers in test [3] and 0.0916 % of ANNNNAAN 8-mers in test [4].

Turning to AGTTGAAT, the binding signal in test [1] is 0.0927 % of ANNNNAAN 8-mers; in test [2] it was 0.119 % of ANNNNAAN 8-mers; in test [3], 0.0667 % of ANNNNAAN 8-mers; in test [4] it was 0.0834 % of ANNNNAAN 8-mers.

Turning to ACTAAAAT, the binding signal in test [1] is 0.0805 % of ANNNNAAN 8-mers; in test [2], 0.0714 % of ANNNNAAN 8-mers; in test [3], 0.0663 % of ANNNNAAN 8-mers; in test [4], 0.0528 % of ANNNNAAN 8-mers.

Turning to AGGCGAAA, the binding signal in test [1] was 0.0389 % of ANNNNAAN 8-mers; in test [2], 0.0357 % of ANNNNAAN 8-mers; in test [3], 0.0386 % of ANNNNAAN 8-mers; in test [4], 0.0363 % of ANNNNAAN 8-mers.

AGTCAAAT: the binding signal was 0.566 % of ANNNNAAN 8-mers in test [1], 0.367 % of ANNNNAAN 8-mers in test [2], 1.18 % of ANNNNAAN 8-mers in test [3] and 1.04 % of ANNNNAAN 8-mers in test [4].

Take ACTAGAAG: the binding signal is 0.0229 % of ANNNNAAN 8-mers in test [1], 0.0316 % of ANNNNAAN 8-mers in test [2], 0.03 % of ANNNNAAN 8-mers in test [3] and 0.0231 % of ANNNNAAN 8-mers in test [4].

Consider ACCTGAAT, for which the binding signal in test [1] was 0.0583 % of ANNNNAAN 8-mers; in test [2], 0.0656 % of ANNNNAAN 8-mers; in test [3], 0.0359 % of ANNNNAAN 8-mers; in test [4], 0.0438 % of ANNNNAAN 8-mers.
